6 sequences from article PMC4081100, “A DNA-binding-site landscape and regulatory network analysis for NAC transcription factors in Arabidopsis thaliana” can be followed below.

Common to all, as to assay: universal protein binding microarray (PBM); transcription factors of Arabidopsis thaliana; high values mean tight binding
What all share (settings): protein: recombinant; tags: GST; chain copies: 2; dsDNA, one strand shown

Assay [1] addresses T1, GST-ANAC092(1-176) (Arabidopsis thaliana, UniProt Q9FKA0 1-176).
T1 sequence: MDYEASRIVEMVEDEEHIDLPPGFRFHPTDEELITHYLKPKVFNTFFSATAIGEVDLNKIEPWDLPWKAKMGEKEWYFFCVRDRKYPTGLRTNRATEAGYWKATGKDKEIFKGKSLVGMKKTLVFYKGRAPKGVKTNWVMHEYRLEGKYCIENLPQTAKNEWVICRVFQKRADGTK
The procedure, abridged:
(§1)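 For zinc-finger proteins, zinc acetate was added while GST-tagged NAC-domain, full-length or DNA-binding-domain proteins were induced in cells. Purification used glutathione–Sepharose 4B, and quantification used A280 or anti-GST western blot. Custom all-10-mer Agilent 4 × 180K arrays, made double-stranded by primer extension, each received a protein at 200 to 500 nM final in duplicate. Scoring covered gapped and ungapped 8-mers, with binding given as the normalised enrichment score (E-score).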

In assay [2] the target is GST-NTL6(1-168) (Arabidopsis thaliana, UniProt Q9SCK6 1-168). The procedure, abridged:
as §1

The target of assay [3] is T2, GST-ANAC019 NAC domain (Arabidopsis thaliana, UniProt Q9C932 14-162).
T2 sequence: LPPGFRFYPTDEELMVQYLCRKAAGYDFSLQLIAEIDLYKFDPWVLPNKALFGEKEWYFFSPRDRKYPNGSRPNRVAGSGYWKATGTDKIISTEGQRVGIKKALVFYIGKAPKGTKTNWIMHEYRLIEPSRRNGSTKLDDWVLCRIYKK
A digest of the protocol: as §1

Assay [4] concerns the target T3, GST-ANAC055(1-171) (Arabidopsis thaliana, UniProt Q9LDY8 1-171).
T3 sequence: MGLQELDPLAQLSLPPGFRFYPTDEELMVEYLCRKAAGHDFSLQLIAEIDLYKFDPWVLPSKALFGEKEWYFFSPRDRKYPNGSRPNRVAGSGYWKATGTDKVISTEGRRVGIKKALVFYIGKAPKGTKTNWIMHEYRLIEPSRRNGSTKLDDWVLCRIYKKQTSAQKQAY
The procedure, abridged: as §1

In assay [5] the target is T4, GST-ATAF1 NAC domain (Arabidopsis thaliana, UniProt Q39013 7-158).
T4 sequence: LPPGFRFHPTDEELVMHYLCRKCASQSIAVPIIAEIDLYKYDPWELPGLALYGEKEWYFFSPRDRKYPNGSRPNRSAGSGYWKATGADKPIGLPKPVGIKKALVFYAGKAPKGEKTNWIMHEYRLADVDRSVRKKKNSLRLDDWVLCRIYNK
The procedure, abridged:
as §1

For assay [6], the target named is T5, GST-ANAC092(1-285) full length (Arabidopsis thaliana, UniProt Q9FKA0 1-285).
T5 sequence: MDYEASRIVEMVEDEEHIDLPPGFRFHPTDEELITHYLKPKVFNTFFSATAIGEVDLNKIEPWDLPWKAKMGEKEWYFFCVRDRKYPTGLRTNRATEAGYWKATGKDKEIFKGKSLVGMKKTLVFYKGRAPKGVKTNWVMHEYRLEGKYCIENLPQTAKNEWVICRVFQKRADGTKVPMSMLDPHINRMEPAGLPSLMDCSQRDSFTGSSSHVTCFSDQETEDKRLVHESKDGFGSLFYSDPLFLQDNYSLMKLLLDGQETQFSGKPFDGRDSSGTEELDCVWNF
The procedure, abridged:
as §1

For assay [7], the target named is T6, GST-NAP(1-166) (Arabidopsis thaliana, UniProt O49255 1-166).
T6 sequence: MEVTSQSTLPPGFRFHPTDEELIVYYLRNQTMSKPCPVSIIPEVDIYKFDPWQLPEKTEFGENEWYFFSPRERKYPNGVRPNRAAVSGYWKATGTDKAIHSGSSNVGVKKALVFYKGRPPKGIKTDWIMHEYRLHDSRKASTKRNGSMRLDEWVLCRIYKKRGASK
The procedure, abridged:
as §1

Assay [8] concerns the target T7, GST-NST2(1-184) (Arabidopsis thaliana, UniProt Q9M274 1-184).
T7 sequence: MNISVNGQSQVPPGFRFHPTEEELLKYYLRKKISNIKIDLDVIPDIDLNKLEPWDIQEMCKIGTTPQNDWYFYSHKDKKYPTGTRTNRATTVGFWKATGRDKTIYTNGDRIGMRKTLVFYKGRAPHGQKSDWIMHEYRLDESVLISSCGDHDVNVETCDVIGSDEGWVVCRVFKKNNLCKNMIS
A digest of the protocol: as §1

Assay [9] addresses T8, GST-NTL8 NAC domain (Arabidopsis thaliana, UniProt Q9XIN7 14-156).
T8 sequence: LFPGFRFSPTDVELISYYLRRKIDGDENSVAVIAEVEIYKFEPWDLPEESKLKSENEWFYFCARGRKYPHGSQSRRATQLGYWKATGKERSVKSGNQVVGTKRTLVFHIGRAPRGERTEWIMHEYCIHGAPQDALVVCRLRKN
The procedure, abridged: as §1

The target in assay [10] is T9, GST-SND1(1-203) (Arabidopsis thaliana, UniProt Q9LPI7 1-203).
T9 sequence: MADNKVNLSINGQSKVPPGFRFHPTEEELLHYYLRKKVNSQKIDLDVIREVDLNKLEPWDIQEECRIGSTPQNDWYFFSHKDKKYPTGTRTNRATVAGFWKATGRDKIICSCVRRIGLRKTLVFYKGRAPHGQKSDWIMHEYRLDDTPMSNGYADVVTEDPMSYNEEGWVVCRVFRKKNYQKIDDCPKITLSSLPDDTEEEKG
A digest of the protocol:
as §1

Assay [11] concerns the target T10, GST-VND3 NAC domain (Arabidopsis thaliana, UniProt Q9FH59 12-162).
T10 sequence: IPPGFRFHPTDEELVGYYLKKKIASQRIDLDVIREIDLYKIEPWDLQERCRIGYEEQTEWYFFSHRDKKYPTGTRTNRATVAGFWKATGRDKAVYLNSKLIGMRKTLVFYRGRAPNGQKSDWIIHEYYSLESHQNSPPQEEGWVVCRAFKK
A digest of the protocol:
as §1

For assay [12], the target named is T11, GST-VND7 NAC domain (Arabidopsis thaliana, UniProt Q9C8W9 9-158).
T11 sequence: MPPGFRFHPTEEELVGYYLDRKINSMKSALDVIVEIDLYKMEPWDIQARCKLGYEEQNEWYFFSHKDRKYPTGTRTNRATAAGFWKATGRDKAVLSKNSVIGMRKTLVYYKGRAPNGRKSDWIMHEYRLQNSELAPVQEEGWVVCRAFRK
The procedure, abridged:
as §1

GST-NTL6(1-168), sequence (Q9SCK6 1-168): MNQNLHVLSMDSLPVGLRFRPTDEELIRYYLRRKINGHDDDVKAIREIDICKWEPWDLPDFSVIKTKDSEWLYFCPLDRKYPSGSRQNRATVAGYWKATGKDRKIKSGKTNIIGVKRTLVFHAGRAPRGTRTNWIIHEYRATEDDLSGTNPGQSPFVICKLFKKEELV

Take GCAAGGAA: the binding signal in assay [1] was determined as 0.345 E-score; in assay [2] it was 0.418 E-score; in assay [3], 0.185 E-score; in assay [4] it was 0.211 E-score; in assay [5] it was 0.18 E-score; in assay [6], 0.371 E-score. The binding signal in [7] came out at 0.133 E-score; in assay [8], 0.175 E-score; in [9], 0.431 E-score; in assay [10], 0.276 E-score; in assay [11] it was 0.187 E-score; in assay [12] it was 0.229 E-score.

For GAAGGAAC, the binding signal in assay [1] turned out to be 0.189 E-score; in assay [2] it was 0.445 E-score; in assay [3] it was 0.172 E-score; in assay [4], 0.172 E-score; in [5], 0.0557 E-score; in [6], 0.204 E-score. The binding signal in [7] was found to be 0.148 E-score; in [8], 0.249 E-score; in assay [9], 0.45 E-score; in assay [10], 0.337 E-score; in [11], 0.114 E-score; in assay [12], 0.181 E-score.

GTAAGGAA: the binding signal worked out at 0.259 E-score in assay [1]; 0.486 E-score in assay [2]; 0.23 E-score in assay [3]; 0.193 E-score in [4]; 0.239 E-score in [5]; 0.29 E-score in assay [6]. For the same sequence, the binding signal in assay [7] came out at 0.268 E-score; in assay [8] it was 0.271 E-score; in assay [9], 0.392 E-score; in assay [10] it was 0.35 E-score; in assay [11], 0.231 E-score; in [12] it was 0.236 E-score.

CTACGTAA: the binding signal was 0.329 E-score in assay [1]; 0.0836 E-score in assay [2]; 0.352 E-score in assay [3]; 0.295 E-score in [4]; 0.316 E-score in assay [5]; 0.378 E-score in assay [6]. Besides, the binding signal in [7] is 0.312 E-score; in assay [8], 0.0582 E-score; in assay [9] it was 0.105 E-score; in [10], 0.402 E-score; in assay [11], 0.378 E-score; in [12], 0.345 E-score.

As to ACGAGAAA, the binding signal was determined as 0.249 E-score in assay [1]; 0.265 E-score in assay [2]; 0.324 E-score in assay [3]; 0.419 E-score in [4]; 0.184 E-score in assay [5]; 0.141 E-score in assay [6]. The binding signal in assay [7] was 0.206 E-score; in assay [8], 0.188 E-score; in assay [9], 0.124 E-score; in assay [10], 0.151 E-score; in [11], 0.276 E-score; in [12], 0.302 E-score.

With ACGCAACA, the binding signal stood at 0.473 E-score in [1]; 0.0917 E-score in [2]; 0.408 E-score in assay [3]; 0.35 E-score in assay [4]; 0.292 E-score in assay [5]; 0.484 E-score in [6]. Besides, the binding signal in assay [7] is 0.399 E-score; in [8], 0.4 E-score; in [9], 0.0984 E-score; in assay [10] it was 0.467 E-score; in [11], 0.347 E-score; in assay [12], 0.406 E-score.
